Out of some 420,000 compounds screened, about 64,000 (15%) were called active. Another 27% or so got no clear call; they are omitted. The call rests on the fitted dose curve; in most records, active means well fitted inhibition curve with a large enough effect; inconclusive means small, poorly fitted or top-dose-only effect; inactive means flat fitted curve, though single readings scatter. A selection follows. Where a call stands in place of a potency, no number is given.
Assay: qHTS for Inhibitors of human tyrosyl-DNA phosphodiesterase 1 (TDP1): qHTS in cells in absence of CPT; further: nearly all actives have a fitted effect of over 55% in size
Details: DT40 Tdp1-/- hTDP1 cells, no CPT, ATP luminescence, 48 h; activity change, negative = growth inhibition: at 46.2 µM (top of the series)
In short: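 Compound effects on proliferation are scored in DT40 Tdp1-/-;hTDP1 cells in the absence of CPT. ATP levels (CellTiter-Glo luminescence) are recorded after a ≥48 hr, 37 °C incubation.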
Potency means the concentration at half of the fitted maximal effect.

Structure (SMILES)	Potency
Oc1ccc(-c2nncn2-c2ccccc2)cc1	inactive
Cc1noc(C)c1/C=N/Nc1ccc2ccccc2n1	inactive
Cc1cccc(-n2ncc(Cl)c(Cl)c2=O)c1	4.11 µM (active)
CC1=C(C(=O)OC2CCCCC2)C(c2cccnc2)n2ncnc2N1 (stereo unspecified)	20.6 µM (active)
COc1ccc2oc(=O)c(C(=O)N3CCCc4ccccc43)cc2c1	inactive
COc1ccc(C2CC(c3ccccc3)Nc3ncnn32)cc1 (stereo unspecified)	inactive
CCSc1nc2sc3c(c2c(=O)[nH]1)CC(C)(C)OC3	inactive
O=C1C2C3C=CC(C4CC34)C2C(=O)N1/N=C/c1ccc(-c2ccccc2[N+](=O)[O-])o1 (stereo unspecified)	18.4 µM (active)
Cn1nnnc1SCC(=O)NNC(=O)c1ccc(Br)cc1	inactive
Cc1nc(-c2ccccc2)sc1-c1nnc(C2CC2)o1	inactive
Cn1cc(S(=O)(=O)Nc2ccc(Cl)cc2Cl)c(=O)n(C)c1=O	inactive
COc1ccccc1C(=O)CSc1cccc[n+]1[O-]	inactive
COc1cc(CNc2ncn[nH]2)ccc1OCc1ccccc1C	inactive
Cc1ccc(C(=O)OCC(=O)NCc2ccc3c(c2)OCO3)s1	inactive
Cc1ccc2nc(COc3cccc(NC(=O)c4cccc(Cl)c4)c3)cc(=O)n2c1	inactive
O=C(O)c1ccc(OCC2CCCO2)cc1 (stereo unspecified)	inactive
O=C(CSc1nc(=O)n(Cc2cccnc2)c2c1CCC2)Nc1ccc(F)cc1F	inactive
O=C(CN(C(=O)c1csnn1)c1ccc(Br)cc1)NC1CCCC1	inactive
CN(CCN1CCOCC1)Cc1nc(-c2ccc3c(c2)OCO3)no1	inactive
CCCc1cc(=O)oc2c(C)c(OCC(=O)NCc3ccccn3)ccc12	inactive
C=CCN1C=C(C(=O)c2ccccc2)C(=O)CC1	inactive
Cc1ccc(S(=O)(=O)c2nnn3c2nc(N2CCN(c4ccccc4F)CC2)c2cc(Cl)ccc23)cc1C	inactive
Cc1cccc(NC(=O)COc2ccccc2C)n1	inactive

Structure (SMILES)	Potency
O=C1CCc2cc(S(=O)(=O)Nc3ccc(C(F)(F)F)cc3)cc3c2N1CC3	inactive
Nc1nc2c(ncn2[C@@H]2O[C@H](CNS(=O)(=O)N3CCc4ccccc4C3)[C@@H](O)[C@H]2O)c(=O)[nH]1	inactive
CC(C)(C)NC(=O)NC(=O)COC(=O)Cn1c(C(F)(F)F)nc2ccccc21	inactive
O=C(COc1ccc(Br)cc1)OCC(=O)c1ccc[nH]1	inactive
CCc1nn(CCCC(=O)NCc2ccccc2OC)c(=O)c2cc3occc3n12	inactive
COCC(C)n1c(C)cc(C(=O)CSc2cc(C)c3ccccc3n2)c1C (stereo unspecified)	16.4 µM (active)
COc1ccc(CNc2ncnc3ccccc23)cc1	0.651 µM (active)
Cc1cccc[n+]1CC(=O)c1ccccc1	inactive
CC(=O)NC(Cc1c[nH]c2ccccc12)C(=O)NCCc1ccccc1 (stereo unspecified)	inactive
CN(C(=O)c1ccccn1)c1nnc(-c2ccccn2)s1	inactive
COC(=O)c1c(NC(=O)CCCC(=O)O)sc2c1CCCCC2	inactive
CC(C)C(OC(=O)c1cccs1)C(=O)NC1CCCCC1 (stereo unspecified)	inactive
CC1(C)Cc2c(sc3nc(SCC(=O)NCc4ccccc4)n(-c4ccccc4)c(=O)c23)CS1	inactive
Cc1c(NC(=S)NC(=O)CCc2ccccc2)c(=O)n(-c2ccccc2)n1C	inactive
O=C(Cn1nc(C(=O)O)c2ccccc2c1=O)Nc1ccc(F)cc1	inactive
Nc1nc(N)c(N=O)c(N)n1	inactive
O=C(CCS(=O)(=O)c1cc(Br)cc2c1N(C(=O)C1CC1)CC2)Nc1ccc(C(F)(F)F)cc1	inactive
CN(Cc1ccccc1)C(=O)COC(=O)/C=C/c1ccc2c(c1)OCO2	inactive
CC1(C)CC(=O)C=C(NCCN2CCNCC2)C1	inactive
C#CCOc1ccccc1/C=C1/C(=O)ON=C1C	14.6 µM (active)
Nn1c(SCC(=O)NC(=O)NC2CCCC2)nnc1-c1ccccc1F	inactive
CC1CCN(C(=O)COC(=O)c2cc(S(=O)(=O)N3CCOCC3)ccc2Cl)CC1	inactive
Cc1cc(C)n(CCNC(=O)CC2C(=O)NCCN2Cc2ccc(C)o2)n1 (stereo unspecified)	inactive

Structure (SMILES)	Potency
COc1ccc(S(=O)(=O)N2CCN(C(=O)c3cc(C)oc3C)CC2)cc1	inactive
OCCC1CN(Cc2cccc(O)c2)CCN1CCc1ccccc1 (stereo unspecified)	inactive
Cc1ccc(C(=O)CS(C)(=O)=O)cc1	inactive
Cc1nn(-c2ccccc2)c(=O)c2noc(C)c12	inactive
Cc1ccc(NC(=O)c2cc3cc(C)ccc3n2C)cc1	inactive
CC(C)(C)NC(=O)NC(=O)COC(=O)C1c2ccccc2Oc2ccccc21	inactive
Cc1ccc2c(c1)N(CC(=O)NCC1CCCO1)C(=O)CO2 (stereo unspecified)	inactive
CCn1nc(C)c(NC(=O)/C=C/c2ccc(OC)c(COc3ccc(Br)cc3)c2)c1C	20.6 µM (active)
Cc1ccc(C)c(N2CCN(S(=O)(=O)c3ccc4c(c3)C(C(C)C)C(=O)N4)CC2)c1 (stereo unspecified)	18.4 µM (active)
Cn1c(=O)c2c(nc(N3CCOCC3)n2CCNC2=NCCC2)n(C)c1=O	inactive
Cc1nc2ccccc2n1CC(O)c1ccccc1 (stereo unspecified)	inactive
CCOc1ncccc1C(=O)OCC(=O)c1c[nH]c2ccccc12	inactive
Cn1nccc1C(=O)NC1CCCc2c1cnn2-c1ccccc1F (stereo unspecified)	2.06 µM (active)
CCCc1c2oc(C(=O)O)cc(=O)c2cc2c(=O)cc(C(=O)O)n(CC)c12	inactive
CCn1cc(-c2cc(C(=O)O)on2)c(C)n1	inactive
CS(=O)(=O)Nc1ccccc1C(=O)OCC(=O)NC1CC1	inactive
Oc1ccc(/C=N/N(Cc2ccccc2)c2ccccc2)cc1	inactive
COc1ccc(C(=O)NC(=O)CSc2nnc(-c3ccco3)n2-c2ccccc2)cc1	inactive
CSc1ncnc2c1ncn2CC(=O)C1CCC2C3CCC4=CC(=O)CCC4(C)C3CCC12C (stereo unspecified)	5.8 µM (active)
CCCc1c(C(=O)N/N=C(\C)CCc2ccc(OC)cc2)nnn1-c1nonc1N	inactive
Cc1ccc(NS(=O)(=O)c2cn(C)c(=O)n(C)c2=O)c(C)c1	inactive
CCOC(=O)c1c(S(=O)(=O)Nc2ccc(CN3CCC(C)CC3)cc2)c(C)n(C)c1C	inactive
O=C(COc1ccc(-n2cnnn2)cc1)Nc1ccccc1Cl	inactive

Structure (SMILES)	Potency
O=C(CSc1ccc2nnc(-c3ccccc3)n2n1)N1CCCc2ccccc21	inactive
COc1cccc(CNCc2ccc3c(c2)OCO3)c1	inactive
COC(=O)CSc1ccc2nnc(CCNS(=O)(=O)c3ccc(C)cc3)n2n1	inactive
CC1CCc2c(sc(NC(=O)c3ccc(Cn4cc(Br)cn4)o3)c2C(N)=O)C1 (stereo unspecified)	inactive
COc1ccc(N(Cc2cc3cc(OC)ccc3[nH]c2=O)S(C)(=O)=O)cc1	inactive
Cc1nc(Nc2ccccc2F)c2nnn(Cc3ccccc3Cl)c2n1	inactive
COc1ccc2nc(SCC(=O)Nc3c(C)cc(C)cc3C)[nH]c2c1	inactive
O=C(Nc1ccc(N2CCOCC2)nc1)c1c(F)cccc1F	inactive
COc1ccc(NC(=O)CC2C(=O)OCC3CCCCN32)cc1Cl (stereo unspecified)	inactive
CC(NC(=S)Nc1ccccc1)C1COc2ccccc2O1 (stereo unspecified)	inactive
O=C(CSc1cn(CC(=O)N2CCOCC2)c2ccccc12)Nc1ccccc1	inactive
Cc1ccc2c(=O)cc(C(=O)NCCc3ccc(S(N)(=O)=O)cc3)oc2c1C	inactive
CCOc1cc(C(=O)Nc2ncccn2)cc(OCC)c1OCC	inactive
CCCn1nc2cc(C(=O)NCc3ccccc3)ccc2c1OCC	inactive
CCCCSc1ncnc2c1sc1nc(N3CCOCC3)c3c(c12)CCCC3	inactive
CNC(=O)n1ccc(C(=O)N2CCCCC2)n1	inactive
CCOC(=O)CSc1nnc(CNc2ccc(F)cc2)o1	inactive
N#Cc1nc(COc2ccc(-c3ccccc3)cc2)oc1NCc1cccnc1	25.9 µM (active)
CSc1ccc(C#N)cc1NC(=O)c1ccc(Cl)cc1	inactive
Cc1ccc(C(=O)N(CN2CCCC2=O)c2ccc(F)cc2)cc1	inactive
COc1ccc2c(Cl)c(-c3nnco3)sc2c1	inactive
O=C(COC(=O)c1cccnc1Cl)NC(=O)NC1CCCCC1	inactive
COc1cc2c(cc1CNC[C@H]1O[C@@H](n3cnc(C(N)=O)n3)[C@H](O)[C@@H]1O)OCO2	inactive

Structure (SMILES)	Potency
COCC(=O)Nc1ccc(Br)cc1	inactive
CN1C(=O)/C(=C/c2ccc(C(=O)NC3CCCC3)cc2)Oc2ccccc21	10.3 µM (active)
CCOC(=O)C1CCN(c2ncnc3c2c(-c2ccccc2)cn3-c2cccc(C)c2)CC1	23.1 µM (active)
CC(=O)c1c(N)n(C)c(=O)n(C)c1=O	inactive
Cc1oc2cc3oc(=O)ccc3cc2c1C	inactive
CCOc1ccc(C(=O)CCN2CCOCC2)cc1	20.6 µM (active)
O=c1ccn(Cc2ccccc2Cl)cc1	inactive
CC(=O)Nc1ccc(S(=O)(=O)NCC2CCC(C(=O)NCCc3ccccc3)CC2)cc1 (stereo unspecified)	inactive
CCOc1ccc(NC(=O)CC(Cc2ccc(Cl)cc2)C(=O)O)cc1 (stereo unspecified)	inactive
CCN(CC)CCCC(C)n1c2nc(=O)[nH]c(=O)c-2nc2cc(Cl)ccc21 (stereo unspecified)	8.2 µM (active)
Cn1c(C(=O)N2CCC(C(N)=O)CC2)cc2c(=O)n(C)c3ccccc3c21	inactive
Cc1cc(OCc2ccc(C(=O)Nc3ccc(C(=O)O)cc3)o2)ccc1Cl	inactive
Cc1ccc2nc(-c3cccnc3)c(NC3CCCC3)n2c1	20.6 µM (active)
O=C1CCCC2=C1C(c1cccs1)CC(=O)N2c1ccc(F)cc1 (stereo unspecified)	inactive
CC1(c2ccccc2)NC(=O)N(CC(=O)Nc2cc(Cl)ccc2N2CCOCC2)C1=O (stereo unspecified)	inactive
O=C(COC(=O)c1cc(-c2cccs2)nn1-c1ccccc1)Nc1cc([N+](=O)[O-])ccc1Cl	inactive
Fc1ccc(-c2ccc(CNCc3ccccn3)o2)cc1Cl	20.6 µM (active)
Fc1ccc(CN2CCc3nc(Nc4ccccc4)ncc3C2)cc1F	20.6 µM (active)
CCC(C)n1[nH]c(=O)c2c(C)cc(C)nc21 (stereo unspecified)	inactive

— PubChem BioAssay AID686978 (National Center for Advancing Translational Sciences (NCATS), 2013)
